Each structure is given as a SMILES string. Results filed as inconclusive are left out. A call without a number means that no potency is given here. Activity calls are given as the source filed them. The call rests on the fitted dose curve; in most records, active means well fitted inhibition curve with a large enough effect; inconclusive means small, poorly fitted or top-dose-only effect; inactive means no such curve, though single readings can be large or run the other way.

We go through 23 compounds from PubChem BioAssay (NCATS).
Potency means the concentration at half of the fitted maximal effect.

A short description of the experiment: BET inhibitor-based combinations targeting novel dependencies in MECOM-rearranged (r) AML: OCI-AML3 cell line (AID 2202232). Further: nearly all actives have a fitted effect of over 35% in size. The following applies: CellTiter-Glo luminescence, 48 h; Potency: OCI-AML3 viability; series mostly up to 46 µM. The essentials:
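Here, 11-point titrations of each agent were applied to 500 seeded cells and incubated 48 hr; CellTiter-Glo signal, scaled against DMSO and empty wells, was integrated as AUC, then Z-scored within the individual line.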
On the technique in general: ATP-based viability assays read luminescence as a measure of living cells.
On to `CN[C@@H]1C[C@H]2O[C@@](C)([C@@H]1OC)n1c3ccccc3c3c4c(c5c6ccccc6n2c5c31)C(=O)NC4`, for which the Potency was 83.3 nM (active).
As to `CN(C)[C@@H]1C(=O)C(C(N)=O)=C(O)[C@@]2(O)C(=O)C3=C(O)c4c(O)cccc4[C@@](C)(O)[C@H]3[C@H](O)[C@@H]12`, the Potency result was “inactive”.
For `C/C(O)=C(\C#N)C(=O)Nc1cc(Br)ccc1Br` the value was “inactive”; for `O=C(Nc1ccncc1)C(=O)c1cn(Cc2ccc(Cl)cc2)c2ccccc12`, 417 nM (active); for `COc1cc(C)[nH]c(=O)c1CNC(=O)c1c(C)n([C@H](C)C2CCN(CC(F)(F)F)CC2)c2ccccc12`, 14800 nM (active).
Then `O=C(CBr)N1CC([N+](=O)[O-])([N+](=O)[O-])C1`, with 34000 nM (active); and `CO[C@H]1CCC(O[C@H]2C[C@H]([C@]3(C)CC[C@]4(C[C@H](O)[C@@H](C)[C@@H]([C@@H](C)/C=C(\C)C(=O)[C@H](C)C[C@H](C)C(=O)O)O4)O3)O[C@]3(O[C@@H]([C@H]4O[C@@](O)(CO)[C@H](C)C[C@@H]4C)C[C@@H]3C)[C@@H]2C)O[C@@H]1C` (stereo partly drawn), with 235 nM (active); and `COc1cc([C@@H]2c3cc4c(cc3[C@@H](O)C3COC(=O)C32)OCO4)cc(OC)c1O` (stereo partly drawn), with 296 nM (active).
Then `C=C[C@H]1CN2CCC1C[C@@H]2[C@@H](O)c1ccnc2ccccc12` (stereo partly drawn), with “inactive”; and `CC1(C)CC(O)CC(C)(C)N1O`, with “inactive”; and `C[C@@H](C1CC[C@@]2(O)C3=CC(=O)[C@@H]4C[C@@H](O)[C@@H](O)C[C@]4(C)[C@H]3CC[C@]12C)[C@H](O)CCC(C)(C)O` (stereo partly drawn), with “inactive”.
On to `CC1(C)CC[C@]2(NC(=O)C(C)(F)F)CC[C@]3(C)[C@H](C(=O)C=C4[C@@]5(C)C=C(C#N)C(=O)C(C)(C)[C@@H]5CC[C@]43C)[C@@H]2C1`, for which the Potency was 1480 nM (active).
Then `COc1cc2cc(c1Cl)N(C)C(=O)C[C@H](OC(=O)C(C)C)[C@]1(C)O[C@@H]1[C@H](C)[C@@H]1C[C@@](O)(NC(=O)O1)[C@H](OC)/C=C/C=C(\C)C2`, with “inactive”.
For `O=C(NCC1CCOCC1)c1cnc(Nc2ccc(Cl)cc2Cl)nc1C(F)(F)F`, the Potency result is “inactive”.
On to `C[C@]12CC[C@H]3[C@@H](CCC4=CC(=O)CC[C@@]43C)[C@H]1CC[C@H]2OC(=O)CCC1CCCC1`, for which the Potency entry is “inactive”.
For `N#CC(O[C@@H]1O[C@H](CO[C@@H]2O[C@H](CO)[C@@H](O)[C@H](O)[C@H]2O)[C@@H](O)[C@H](O)[C@H]1O)c1ccccc1` (stereo partly drawn) the value was “inactive”; for `COC[C@H]1OC(=O)c2coc3c2[C@@]1(C)C1=C(C3=O)[C@@H]2CC[C@H](O)[C@@]2(C)C[C@H]1OC(C)=O`, 10500 nM (active); for `CC(C)C[C@H](CN)CC(=O)O`, “inactive”.
Then `CN1C(=O)[C@@H](NC(=O)[C@H](CCC(F)(F)F)[C@H](CCC(F)(F)F)C(N)=O)N=C(c2ccccc2)c2ccccc21`, with “inactive”.
In the case of `C[C@@H]1CC[C@@]2(OC1)O[C@H]1C[C@H]3[C@@H]4CC=C5C[C@@H](O[C@@H]6O[C@H](CO)[C@@H](O[C@@H]7O[C@@H](C)[C@H](O)[C@@H](O)[C@H]7O)[C@H](O)[C@H]6O[C@@H]6O[C@@H](C)[C@H](O)[C@@H](O)[C@H]6O)CC[C@]5(C)[C@H]4CC[C@]3(C)[C@H]1[C@@H]2C`, the Potency is 7420 nM (active).
On to `C[C@@]12OC(=O)[C@]1([C@@H](O)[C@@H]1C=CCCC1)NC(=O)[C@@H]2CCCl`, for which the Potency was 20.9 nM (active).
For `C[C@H]1CCC/C=C/C2C[C@H](O)C[C@H]2[C@H](O)/C=C/C(=O)O1` (stereo partly drawn) the value was 417 nM (active); for `C#CCN(C)[C@H](C)Cc1ccccc1`, “inactive”.
